Data on 13 compounds can be found in PubChem BioAssay (NCATS).

The term viability denotes a read-out of living cells in per cent, often relative to untreated cells.

Test [1] is described as follows: Quantitative High-Throughput drug screen in 47 multiple myeloma cell lines against the NCATS MIPE library collection: KMS12PE_JCRB cell viability assay (AID 1918972). For viability: series mostly up to about 46 µM. Note: nearly all actives have a fitted effect of over 30% in size. Note: potency is the fitted concentration of half-maximal effect. An outline of the steps: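 Myeloma cell lines, 500 cells per well, exposed to MIPE 4.0 library compounds for 48 h at 37C, 5% CO2. Viability from ATP by CellTiter-Glo luminescence; normalised to DMSO (100%) and media-only (0%) wells.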

The nature of test [2]: Quantitative High-Throughput drug screen in 47 multiple myeloma cell lines against the NCATS MIPE library collection: KMS20_JCRB cell viability assay (AID 1918973). Note: nearly all actives have a fitted effect of over 45% in size. Note: potency is the fitted concentration of half-maximal effect. Put shortly:
(§1)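 Relative luminescence from CellTiter-Glo served as the viability signal, referenced to DMSO-treated (100%) and cell-free medium (0%) controls. Treatment lasted 48 hours at 37C with 500 cells per well.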

Test [3] can be described thus: Quantitative High-Throughput drug screen in 47 multiple myeloma cell lines against the NCATS MIPE library collection: KMS21BM_JCRB cell viability assay (AID 1918974). Note: potency is the fitted concentration of half-maximal effect. Put shortly:
as §1

Test [4] is described as follows: Quantitative High-Throughput drug screen in 47 multiple myeloma cell lines against the NCATS MIPE library collection: KMS26_JCRB cell viability assay (AID 1918975). Note: nearly all actives have a fitted effect of over 45% in size. Note: potency is the fitted concentration of half-maximal effect. Put shortly:
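Myeloma cells (500 per well) were exposed to MIPE 4.0 compounds by pin transfer and incubated 48 hours at 37C, 5% CO2. Viability was read as ATP by CellTiter-Glo luminescence, normalised to DMSO (100%) and media-only (0%) wells.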

Test [5] can be described thus: Quantitative High-Throughput drug screen in 47 multiple myeloma cell lines against the NCATS MIPE library collection: NCIH929_DSMZ cell viability assay (AID 1918978). Note: nearly all actives have a fitted effect of over 35% in size. Note: potency is the fitted concentration of half-maximal effect. An outline of the steps: (§2)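 500 cells/well per myeloma line exposed to pinned MIPE 4.0 compounds for 48 h at 37 °C, 5% CO2. Viability read as ATP by CellTiter-Glo luminescence, normalised to DMSO-only (100%) and media-only (0%) wells.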

A short description of test [6]: Quantitative High-Throughput drug screen in 47 multiple myeloma cell lines against the NCATS MIPE library collection: OCIMY1_PLB cell viability assay (AID 1918979). Note: series mostly up to about 46 µM; nearly all actives have a fitted effect of over 35% in size. An outline of the steps: as §2
A short description of test [7]: Quantitative High-Throughput drug screen in 47 multiple myeloma cell lines against the NCATS MIPE library collection: MM1R_ATCC cell viability assay (AID 1918981). Note: nearly all actives have a fitted effect of over 35% in size. Note: potency is the fitted concentration of half-maximal effect. Put shortly:
as §2

Test [8] can be described thus: Quantitative High-Throughput drug screen in 47 multiple myeloma cell lines against the NCATS MIPE library collection: LP1_DSMZ cell viability assay (AID 1918982). Note: nearly all actives have a fitted effect of over 35% in size. Put shortly:
as §2

The nature of test [9]: Quantitative High-Throughput drug screen in 47 multiple myeloma cell lines against the NCATS MIPE library collection: L363_DSMZ cell viability assay (AID 1918984). Note: nearly all actives have a fitted effect of over 40% in size. Note: potency is the fitted concentration of half-maximal effect. Put shortly: as §2
The nature of test [10]: Quantitative High-Throughput drug screen in 47 multiple myeloma cell lines against the NCATS MIPE library collection: KMS34_JCRB cell viability assay (AID 1918985). Note: nearly all actives have a fitted effect of over 40% in size. Note: potency is the fitted concentration of half-maximal effect. An outline of the steps:
as §2

The nature of test [11]: Quantitative High-Throughput drug screen in 47 multiple myeloma cell lines against the NCATS MIPE library collection: OCIMY5_PLB cell viability assay (AID 1918988). Note: nearly all actives have a fitted effect of over 65% in size. Note: potency is the fitted concentration of half-maximal effect. Put shortly:
as §2

Test [12] can be described thus: Quantitative High-Throughput drug screen in 47 multiple myeloma cell lines against the NCATS MIPE library collection: OPM1_PLB cell viability assay (AID 1918989). Note: nearly all actives have a fitted effect of over 40% in size. Note: potency is the fitted concentration of half-maximal effect. Put shortly: as §2
Test [13] in a line: Quantitative High-Throughput drug screen in 47 multiple myeloma cell lines against the NCATS MIPE library collection: MM1S_ATCC cell viability assay (AID 1918980). Note: nearly all actives have a fitted effect of over 45% in size. Note: potency is the fitted concentration of half-maximal effect. Put shortly: as §2
The nature of test [14]: Quantitative High-Throughput drug screen in 47 multiple myeloma cell lines against the NCATS MIPE library collection: OCIMY7_PLB cell viability assay (AID 1918987). Note: nearly all actives have a fitted effect of over 65% in size. Note: potency is the fitted concentration of half-maximal effect. An outline of the steps: as §2
Test [15] is described as follows: Quantitative High-Throughput drug screen in 47 multiple myeloma cell lines against the NCATS MIPE library collection: XG6_PLB cell viability assay (AID 1919865). Note: nearly all actives have a fitted effect of over 40% in size. Note: potency is the fitted concentration of half-maximal effect. An outline of the steps:
as §2

Test [16] can be described thus: Quantitative High-Throughput drug screen in 47 multiple myeloma cell lines against the NCATS MIPE library collection: XG1_PLB cell viability assay (AID 1919866). Note: nearly all actives have a fitted effect of over 35% in size. Note: potency is the fitted concentration of half-maximal effect. Put shortly:
as §2

A short description of test [17]: Quantitative High-Throughput drug screen in 47 multiple myeloma cell lines against the NCATS MIPE library collection: SKMM1_PLB cell viability assay (AID 1919863). For viability: series mostly up to about 46 µM. Note: nearly all actives have a fitted effect of over 35% in size. Note: potency is the fitted concentration of half-maximal effect. The conditions noted are these: SKMM1 myeloma viability, CellTiter-Glo ATP, 48 h; viability: stronger effect = lower value. Put shortly: as §2
On the technique in general: In ATP-based viability assays light output follows the ATP content of the culture.

Test [18] in a line: Quantitative High-Throughput drug screen in 47 multiple myeloma cell lines against the NCATS MIPE library collection: U266_ATCC cell viability assay (AID 1919864). Note: nearly all actives have a fitted effect of over 35% in size. Note: potency is the fitted concentration of half-maximal effect. Put shortly: as §2
Test [19] in a line: Quantitative High-Throughput drug screen in 47 multiple myeloma cell lines against the NCATS MIPE library collection: MOLP8_DSMZ cell viability assay (AID 1918977). Note: nearly all actives have a fitted effect of over 45% in size. Put shortly: as §2
A short description of test [20]: Quantitative High-Throughput drug screen in 47 multiple myeloma cell lines against the NCATS MIPE library collection: MMM1_PLB cell viability assay (AID 1918976). The following applies: MMM1 myeloma cells viability, CellTiter-Glo, 48 h. An outline of the steps: as §2

Records with an inconclusive call do not appear. Unmarked numbers belong to inactive results. Active and inactive are the calls of the source. Calls come from the whole dose curve; as a rule, active = well fitted curve in the direction sought with a large enough effect; inconclusive = small, poorly fitted or top-dose-only effect, or another doubt; inactive = no such curve, though single readings can be large; an effect the other way counts as inactive or inconclusive.

Take `COc1cc(OC)c(OC)cc1C=O`: the Potency result in test [1], in test [2], in [3], in test [4], in [5] and in test [7] was “inactive” throughout. In addition, the Potency entry in [9], in [10], in [11] and in [12] was “inactive” in each case. In addition, the result in test [6] and in test [8] was inactive.

With `C[C@]12CC[C@H]3[C@@H](CC[C@@]45O[C@H]4C(O)=C(C#N)C[C@]35C)[C@H]1CC[C@H]2O`, the Potency entry in test [2], in test [5], in [9], in test [12], in test [15] and in test [16] was “inactive” throughout. Further, the compound was called inactive in test [6] and in [8]. Also, the Potency is 1.48 µM (active) in test [13], 16.6 µM (active) in [10] and 5.26 µM (active) in [14].

Turning to `CC(NC(C)(C)C)C(=O)c1cccc(Cl)c1` (stereo unspecified), the Potency result in [1], in test [4], in test [5], in [10] and in test [15] was “inactive” in each case. The call in [6] was inactive. Further, the Potency in test [11] is 13.2 µM (active). Also, the viability in [17] is 112%.

With `O=C(O)CCCc1ccc(N(CCCl)CCCl)cc1`, the Potency result in [1], in [3], in test [11] and in test [18] was “inactive” throughout. In addition, the compound was classed as inactive in [6]. For the same compound, the Potency in test [7] was 23.5 µM (active); in [14], 4.69 µM (active); in test [15], 11.8 µM (active); in test [16], 16.6 µM (active).

With `C[C@](O)(CS(=O)(=O)c1ccc(F)cc1)C(=O)Nc1ccc(C#N)c(C(F)(F)F)c1`, the Potency was 0.833 µM (active) in [2]; 6.62 µM (active) in test [3]; 4.69 µM (active) in test [4]; 0.296 µM (active) in test [5]; 0.372 µM (active) in test [13]; 2.35 µM (active) in [7]. Further, the Potency in test [14] is 0.469 µM (active); in [11], 0.372 µM (active); in test [12] it was 1.87 µM (active); in [18] it was 0.935 µM (active); in [15], 0.148 µM (active); in test [16], 0.418 µM (active).

As to `CN1C(=O)COc2c(C(=O)NC3CN4CCC3CC4)cc(Cl)cc21` (stereo unspecified), the Potency result in test [1], in test [4], in test [5], in test [7], in [12] and in test [18] was “inactive” in each case. Further, the Potency result in test [15] and in test [16] was “inactive” throughout. Besides, the compound was classed as inactive in test [19], in test [6] and in test [8]. In addition, the viability in test [17] was 152%.

With `O=P1(N(CCCl)CCCl)NCCCO1` (stereo unspecified), the Potency is 8.33 µM (active) in [1]; 14.8 µM (active) in test [3]; 2.35 µM (active) in test [20]; 8.33 µM (active) in [5]; 10.5 µM (active) in test [9]; 13.2 µM (active) in [12]. Further, the Potency in test [16] was 14.8 µM (active). The compound was classed as inactive in test [6] and in [8]. The Potency result in test [13] and in test [15] was “inactive” each time.

As to `C[C@]12CCC(=O)C=C1CC[C@@H]1[C@H]3CC[C@](C)(O)[C@@]3(C)CC[C@@H]12`, the Potency is 15.2 µM (active) in test [1]; 38.2 µM (active) in test [13]; 30.3 µM (active) in test [14]; 48.1 µM (active) in test [11]; 30.3 µM (active) in test [17]; 38.2 µM (active) in test [18]. Besides, the Potency result in test [5] and in test [12] was “inactive” throughout. In addition, the compound was classed as inactive in test [6].

Regarding `CC(C)C[C@H](CN)CC(=O)O`, the Potency result in test [1], in test [4], in test [5], in [7], in test [10] and in [12] was “inactive” throughout. The Potency entry in test [15] and in test [16] was “inactive” in each case. In [20], the Potency was 11.8 µM (active). Besides, the call in test [19], in test [6] and in [8] was inactive.

As to `CCC1(c2ccc(N)cc2)CCC(=O)NC1=O` (stereo unspecified), the Potency result in [1], in test [4], in test [5], in test [13], in test [7] and in test [10] was “inactive” throughout. Also, the Potency result in [11], in [12], in [15] and in [16] was “inactive” in each case. The Potency in test [20] is 0.743 µM (active); in test [18], 1.32 µM (active). The outcome in [19], in test [6] and in [8] was inactive.

For the compound `C[C@]12CC[C@@H]3c4ccc(OC(=O)N(CCCl)CCCl)cc4CC[C@H]3[C@@H]1CC[C@@H]2OP(=O)(O)O`, the Potency entry in [3], in test [5], in [9], in test [10], in test [12] and in test [15] was “inactive” throughout. For the same compound, the Potency entry in [16] was “inactive”. Further, the compound was classed as inactive in [19], in [6] and in test [8].

`CN1C(=O)CCS(=O)(=O)C1c1ccc(Cl)cc1` (stereo unspecified): the Potency entry in test [1], in test [2], in test [4], in test [7], in [9] and in [10] was “inactive” in each case. The Potency result in [14], in test [11], in [12] and in test [18] was “inactive” each time. Also, the call in [19] and in [8] was inactive. Also, the Potency was 20.9 µM (active) in test [5], 18.7 µM (active) in test [13], 18.7 µM (active) in test [15] and 16.6 µM (active) in test [16]. The viability in test [17] is 109%.

Regarding `CC(C)c1cccc(C(C)C)c1O`, the Potency result in test [2], in test [5], in test [7], in [10], in test [12] and in test [18] was “inactive” each time. The Potency entry in test [15] and in [16] was “inactive” each time. The outcome in test [19], in test [6] and in [8] was inactive. In test [13], the Potency is 8.33 µM (active). Moreover, in [17], the viability is 119%.
